Laboratory results: PubChem BioAssay (EPA / NIEHS)
Inconclusive results are not listed. Calls of active or inactive are those of the source. How the source made its calls, unless noted: active means hit-call score of the fitted dose curve at least 0.9, where 1 is the maximum; inconclusive means response in the unintended direction; inactive means score below 0.9.

Experiments:
[1] = STM_H9_CystineISnorm_perc: Stemina devTOX quickPredict H9 human embryonic stem cell (hESC)-based Assay for Cystine (CYSS) Metabolite Biomarker, Normalized (AID 2283713; active means hit-call score of the fitted dose curve at least 0.9, where 1 is the maximum; inactive means score below 0.9)
Summary of the method: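 Cells are held undifferentiated and treated for 72h, receiving fresh medium with compound every 24h. Cystine secreted during the final day is quantified by UPLC-HRMS against a labeled spike-in, then expressed relative to the DMSO vehicle median.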

[2] = Tanguay_ZF_120hpf_ActivityScore_legacy: (Legacy) Oregon State University Tanguay Lab 120 Hour Post-fertilization zebrafish Assay Score for Activity (AID 2283742);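 on AC50: dechorionated Tropical 5D wild-type zebrafish embryos held singly per well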
Summary of the method: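 Dechorionated 5D embryos, one per well, static exposure 6–120 hpf, 28C, sealed and dark; final DMSO 0.64% (vol/vol). Brightfield binary scoring of mortality plus 18 endpoints; gain-of-signal fit versus DMSO baseline.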

[3] = ACEA_AR_antagonist_AUC_viability: ACEA Biosciences xCELLigence Real-Time Cell Analysis on Androgen Receptor Antagonism for Viability (AID 2283776);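 further: 22Rv1 human prostate cancer cells growing on impedance electrode plates; area under impedance growth curve at 80 h after dosing as viability; hits lower the growth signal relative to DMSO meaning cytotoxicity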
Summary of the method: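 Viability endpoint from label-free cell-index monitoring: 22Rv1 cultures treated with an eight-point 1:4 dilution series starting at 100 uM final, AUC at 80 h fitted against DMSO.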

[4] = ArunA_CellTiter_hNC: Viability Assessment in the ArunA Biomedical's Oris Neural Crest (hNC) Cell Migration Assay (AID 2283752)
Summary of the method: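 Seed 60,000 hNC cells per well onto Matrigel in basal growth medium containing LIF and bFGF. Incubate 16 h at 37C. Replace with test medium containing chemical for 72 h, then assess viability by CellTiter Aqueous One.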

[5] = ArunA_CellTiter_hNP: Viability Assessment in the ArunA Biomedical's Oris Neural Crest (hNC) Cell Migration Assay (AID 2283753)
Summary of the method: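 Viability read with CellTiter 96 Aqueous One after 72 h chemical exposure of human hNP1 neuroprogenitors, which were plated on Matrigel in LIF/bFGF medium 16 h beforehand. Endpoint fitted in positive direction relative to DMSO.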

[6] = ArunA_Migration_hNP: ArunA Biomedical's Oris Neuroprogenitor (hNP) Cell Migration Assay (AID 2283754)
Summary of the method: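 Readout is calcein-AM fluorescence (ex494/em517) of cells migrating into the detection zone, relative to DMSO. hNP1 cells (H9-derived) grown on Matrigel behind stoppers 16 h, then stoppers pulled and chemical applied 72 h; cytochalasin D as control.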

[7] = ArunA_Migration_hNC: ArunA Biomedical's Oris Neural Crest (hNC) Cell Migration Assay (AID 2283755)
Summary of the method: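 Calcein-AM fluorescence (ex494 nm/em 517 nm) in the stopper-defined detection zone quantifies migration of hNC cells after 72 h chemical exposure; 60,000 cells/well plated on Matrigel with LIF and bFGF, 16 h pre-incubation. DMSO baseline.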

[8] = ArunA_NOG_NucleusCount: ArunA Biomedical's Neurite Outgrowth (NOG) Assay for Nucleus Count (AID 2283756)
Summary of the method: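 Viable neuron count, from Hoechst nuclei passing size and intensity gates, imaged at 20x on differentiated H9-derived human neurons. Exposure lasted 48 h from seeding; activity was scored relative to DMSO.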

[9] = ArunA_NOG_NeuriteLength: ArunA Biomedical's Neurite Outgrowth (NOG) Assay for Neurite Length (AID 2283757)
Summary of the method: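 Total neurite length per neuron, from traced βIII-tubulin-labelled processes longer than 10 um on viable Hoechst-gated cells, was scored as decrease from DMSO. Cells were hESC (H9)-derived neurons given 48 h chemical exposure immediately after seeding.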

[10] = ArunA_NOG_NeuritesPerNeuron: ArunA Biomedical's Neurite Outgrowth (NOG) Assay for Neurites Per Neuron (AID 2283758)
Summary of the method: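 Differentiated human H9-derived neurons exposed to chemicals for 48 h from seeding, then stained with Hoechst and βIII-tubulin/DyLight 488. Automated imaging counted neurites (processes >10 um) per valid neuron; loss of signal versus DMSO scored.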

[11] = ACEA_AR_agonist_AUC_viability: ACEA Biosciences xCELLigence Real-Time Cell Analysis on Androgen Receptor Agonism for Viability (AID 2283775);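 on AC50: viability read 80 hours after compound addition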
Summary of the method: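 22Rv1 cells; impedance growth kinetics; 8-pt 1:4 dilutions from 100 uM top final, ≤0.5% DMSO; n = 2; 80 h read; AUC viability, loss-of-signal vs DMSO.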

[12] = STM_H9_OrnCyssISnorm_ratio: Stemina devTOX quickPredict H9 human embryonic stem cell (hESC)-based Assay for Ornithine (ORN):Cystine (CYSS) Ratio (AID 2283714)
Summary of the method: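 UPLC-HRMS of spent media: ORN/CYSS ratio of internal-standard-normalized percentages, DMSO (0.1%) baseline. Pluripotent H9 hESCs, 72h exposure, daily re-dosing with fresh media; last 24h media collected.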

[13] = CEETOX_H295R_MTT_cell_viability: Viability Assessment in the CeeTox HT-H295R MTT Assay (AID 2283718; active means hit-call score of the fitted dose curve at least 0.9, where 1 is the maximum; inactive means score below 0.9)
Summary of the method: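 Human H295R adrenal cells, prestimulated 48 h with 10 uM forskolin, were exposed 48 h to chemicals in 0.1% DMSO. Viability was measured in the same wells by MTT (0.5 mg/ml, 4 h, 37 C), absorbance 570/650 nm, as percent of controls.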

[14] = target: Luciferin 4-monooxygenase (Photinus pyralis) (UniProt P08659); assay: CCTE_Simmons_QuantiLum_inhib_2: CCTE's Firefly Luciferase Inhibition Assay, Simmons Lab (AID 2283767);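 on AC50: potency for inhibitors that lower luciferase luminescence relative to DMSO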
Summary of the method: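 First, 5 ng purified luciferase in phosphate buffer with BSA is dispensed per well. Next, test chemicals (5 nM to 87.5 uM final, 0.5% DMSO) are added and incubated 30 min at 37C in darkness. Finally, luciferin reagent is injected and luminescence read kinetically.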

Chain of Luciferin 4-monooxygenase (Photinus pyralis) (P08659 whole entry, looked up): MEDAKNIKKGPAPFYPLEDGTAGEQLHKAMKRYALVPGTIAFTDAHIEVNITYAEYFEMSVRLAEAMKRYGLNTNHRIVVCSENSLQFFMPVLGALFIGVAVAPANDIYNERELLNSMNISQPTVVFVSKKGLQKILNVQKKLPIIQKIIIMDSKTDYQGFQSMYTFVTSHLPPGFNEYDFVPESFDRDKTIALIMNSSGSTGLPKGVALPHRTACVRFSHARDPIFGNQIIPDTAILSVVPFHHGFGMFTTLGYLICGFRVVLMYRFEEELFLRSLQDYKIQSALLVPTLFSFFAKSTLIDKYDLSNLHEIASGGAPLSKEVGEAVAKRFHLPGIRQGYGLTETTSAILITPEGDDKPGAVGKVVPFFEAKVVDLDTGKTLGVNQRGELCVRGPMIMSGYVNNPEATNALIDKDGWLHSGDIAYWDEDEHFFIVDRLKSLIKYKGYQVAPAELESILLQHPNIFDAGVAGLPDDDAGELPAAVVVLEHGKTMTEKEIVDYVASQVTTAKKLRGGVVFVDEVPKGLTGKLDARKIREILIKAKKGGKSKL

O=NO
outcome [1]: inactive | outcome [2]: inactive | outcome [3]: inactive

Cc1ccc(-c2cc(C(F)(F)F)nn2-c2ccc(S(N)(=O)=O)cc2)cc1
outcome [1]: inactive | outcome [2]: inactive | AC50 [4]: 70.4 µM (active) | AC50 [5]: 76.5 µM (active) | AC50 [6]: 81.9 µM (active) | AC50 [7]: 78.7 µM (active) | AC50 [8]: 7.13 µM (active) | AC50 [9]: 12.9 µM (active) | AC50 [10]: 13.9 µM (active) | AC50 [11]: 17.7 µM (active) | AC50 [3]: 15.9 µM (active)

O=C(O)c1cccnc1
outcome [1]: inactive | outcome [12]: inactive | outcome [2]: inactive | outcome [11]: inactive | outcome [3]: inactive

O=C1OC(c2ccc(O)cc2)(c2ccc(O)cc2)c2ccccc21
outcome [1]: inactive | outcome [12]: inactive | outcome [13]: inactive | outcome [2]: inactive | AC50 [6]: 26.9 µM (active) | AC50 [7]: 15.9 µM (active) | outcome [8]: inactive | outcome [14]: inactive | AC50 [11]: 21.1 µM (active) | AC50 [3]: 19.8 µM (active)

NC(=Nc1ccccc1)Nc1ccccc1
outcome [1]: inactive | outcome [13]: inactive | AC50 [2]: 0.00546 µM (active) | outcome [11]: inactive | outcome [3]: inactive

CCCC[C@H]1CN(CC2CCOCC2)C(=O)OC12CCN(C1(C)CCN(C(=O)c3c(C)ncnc3C)CC1)CC2
outcome [1]: inactive | outcome [12]: inactive | outcome [2]: inactive | outcome [11]: inactive | outcome [3]: inactive

CC(COCC(C)OC(=O)c1ccccc1)OC(=O)c1ccccc1 (stereo not drawn)
outcome [1]: inactive | outcome [13]: inactive | outcome [2]: inactive | outcome [3]: inactive

CCCCCCCCCC[N+](C)(C)[O-]
AC50 [1]: 25 µM (active) | AC50 [12]: 22.1 µM (active) | outcome [13]: inactive | outcome [2]: inactive | outcome [11]: inactive | outcome [3]: inactive

O=Cc1ccccc1C=O
outcome [1]: inactive | AC50 [2]: 3.08 µM (active) | AC50 [14]: 53.8 µM (active) | AC50 [11]: 79.2 µM (active) | AC50 [3]: 78.7 µM (active)

CC(=O)S[C@H](C(=O)N[C@H]1Cc2ccccc2[C@H]2CCC[C@@H](C(=O)O)N2C1=O)C(C)C
outcome [1]: inactive | outcome [2]: inactive | outcome [11]: inactive | outcome [3]: inactive
